Source: PubChem BioAssay
WRN helicase inh = qHTS for Inhibitors of WRN Helicase; actives 0.46% (n = 360,000); Potency, µM (highest dose often 114 µM), actives largely listed as inhibitors; WRN helicase unwinding, fluorescent forked duplex, kinetic; further: nearly all actives have a fitted effect of over 55% in size
Target sequence (Q14191 whole entry, looked up): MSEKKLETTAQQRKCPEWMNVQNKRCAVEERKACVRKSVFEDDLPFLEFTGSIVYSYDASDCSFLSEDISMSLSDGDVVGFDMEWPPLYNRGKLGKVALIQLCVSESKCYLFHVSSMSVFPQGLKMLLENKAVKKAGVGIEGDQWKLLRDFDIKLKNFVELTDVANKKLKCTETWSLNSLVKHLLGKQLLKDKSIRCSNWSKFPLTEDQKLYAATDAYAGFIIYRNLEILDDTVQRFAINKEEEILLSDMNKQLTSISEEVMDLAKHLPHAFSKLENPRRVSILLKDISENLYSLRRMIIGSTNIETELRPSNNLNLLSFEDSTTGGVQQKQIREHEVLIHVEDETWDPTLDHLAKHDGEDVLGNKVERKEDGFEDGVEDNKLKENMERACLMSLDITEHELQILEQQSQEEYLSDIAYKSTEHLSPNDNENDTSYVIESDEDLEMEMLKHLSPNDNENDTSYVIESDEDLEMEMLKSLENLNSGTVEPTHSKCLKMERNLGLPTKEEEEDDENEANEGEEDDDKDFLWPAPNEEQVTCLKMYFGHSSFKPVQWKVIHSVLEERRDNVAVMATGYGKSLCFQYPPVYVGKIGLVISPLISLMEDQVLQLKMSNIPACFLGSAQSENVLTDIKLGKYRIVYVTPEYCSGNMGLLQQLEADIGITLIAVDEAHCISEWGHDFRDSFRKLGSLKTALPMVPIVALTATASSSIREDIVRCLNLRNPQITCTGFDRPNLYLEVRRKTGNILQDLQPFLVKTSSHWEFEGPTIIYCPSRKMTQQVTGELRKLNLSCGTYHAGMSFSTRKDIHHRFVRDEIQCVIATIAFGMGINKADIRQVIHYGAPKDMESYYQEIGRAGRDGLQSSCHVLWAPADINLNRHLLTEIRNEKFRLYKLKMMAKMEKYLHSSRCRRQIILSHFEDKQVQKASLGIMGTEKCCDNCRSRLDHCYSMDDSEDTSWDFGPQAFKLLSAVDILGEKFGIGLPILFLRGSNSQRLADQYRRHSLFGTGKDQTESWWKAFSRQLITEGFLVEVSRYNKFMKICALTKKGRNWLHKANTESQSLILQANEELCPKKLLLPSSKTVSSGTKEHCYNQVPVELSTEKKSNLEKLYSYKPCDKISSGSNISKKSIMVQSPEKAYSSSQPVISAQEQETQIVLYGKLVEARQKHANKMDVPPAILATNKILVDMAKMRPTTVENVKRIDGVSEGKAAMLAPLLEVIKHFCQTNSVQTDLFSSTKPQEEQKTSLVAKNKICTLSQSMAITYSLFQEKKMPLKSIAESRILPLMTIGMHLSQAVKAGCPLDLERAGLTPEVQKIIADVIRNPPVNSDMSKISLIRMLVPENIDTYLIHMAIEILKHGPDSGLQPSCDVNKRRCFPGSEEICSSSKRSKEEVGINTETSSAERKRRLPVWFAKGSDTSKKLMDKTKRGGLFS
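WRN at 20 nM final was preincubated with compound for 15 min at room temperature; reaction started with 100 nM forked duplex oligonucleotide carrying fluorophore and quencher plus 2 mM ATP (final). Unwinding followed kinetically by red fluorescence (ex 525/em 598 nm).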
L3MBTL1 inh = qHTS Assay for the Inhibitors of L3MBTL1. Lethal(3)malignant brain tumor-like protein 1 (Homo sapiens), Q9Y468. AlphaScreen L3MBTL1–H3K9me1 peptide binding. Potency, µM (doses to about 57.1 µM), hits mostly inhibitors. actives 0.66% (n = 230,000). AID 485360, 2010; further: nearly all actives have a fitted effect of over 60% in size
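AlphaScreen proximity signal between nickel-chelate acceptor and streptavidin donor beads (final 10 ug/mL) reports binding of 50 nM L3MBTL1 to 75 nM biotin-H3 K9me1 peptide; complex incubated with compounds 30 min at room temperature; cefsulodin titration as control.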
POLK inh = qHTS for Inhibitors of Polymerase Kappa | DNA polymerase kappa (Homo sapiens), Q9UBT6 | purified Pol kappa, fluorescent DNA synthesis assay, 10 min | Potency, µM (series often up to 107 µM), usual class: inhibitors | actives 0.53% (n = 400,000) | AID 588579, 2011
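Kinetic fluorescence screen: compound preincubated 15 min RT with 10 nM enzyme; 50 nM substrate (final) initiates; reads at 0/10 min.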
Pol beta inh = qHTS Assay for Inhibitors of DNA Polymerase Beta; Pol beta primer extension/strand displacement, fluorescence kinetic; P06746; Potency, µM (series often up to 114 µM), actives largely listed as inhibitors; actives 1.3% (n = 340,000); AID 485314, 2010
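Human Pol beta at 10 nM; strand-displacement substrate 50 nM final. Compound exposure 15 min at room temperature before start, reaction 10 min at room temperature.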
POLH inh = qHTS for Inhibitors of Polymerase Eta. recombinant Pol eta, fluorescent DNA replication assay. Potency, µM (highest dose often 114 µM), most hits filed as inhibitors. actives 1.2% (n = 390,000)
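Pol eta (10 nM) was preincubated with compounds for 15 min at room temperature, after which fluorescent replication substrate (50 nM final) was added to start the reaction. Fluorescence was read kinetically at 0 and 10 min.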
POLI inh = qHTS for Inhibitors of Polymerase Iota; Potency, µM (highest dose often 115 µM), usual class: inhibitors; Pol iota fluorescent replication assay, 10 min; AID 588590, 2011; actives 1% (n = 390,000)
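Fluorescent replication assay read twice, at 0 min and 10 min after adding 50 nM (final) substrate. Enzyme (10 nM) and compounds were first incubated 15 min at room temperature; enzyme-free buffer wells were negative controls.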
Each line names hits and unclear results; the compound was inactive in the other large screens. Shown are actives, neighbours in structure and some others; about 2.5% of the full set was active somewhere. The call rests on the fitted dose curve; in most records, active means well fitted curve in the direction sought with a large enough effect; inconclusive means small, poorly fitted or top-dose-only effect, or another doubt; inactive means no such curve, though single readings can be large; an effect the other way counts as inactive or inconclusive.

CCOC(=O)C1=C(C(=O)OCC)N(CC)CCC1=O	none (no result: L3MBTL1 inh, Pol beta inh)
CCOCCCn1c(=N)c(C(=O)NCc2ccco2)cc2c(=O)n3ccccc3nc21	none (no result: WRN helicase inh, L3MBTL1 inh)
Cc1ncc(CN2CCCC(C(=O)Nc3ccc(-c4ccco4)cc3)C2)cn1 (stereo not drawn)	POLK inh inconclusive, POLH inh inconclusive, POLI inh 31.6µM (no result: L3MBTL1 inh)
O=C(N/N=C/c1ccccc1C(=O)O)c1cc(-c2ccc3c4c(cccc24)CC3)n[nH]1	Pol beta inh 56.2µM, POLH inh inconclusive
CCc1nc2ccc(C(=O)NCCCN3CCCC3=O)cn2c1N(CC)CCN(C)C	none (no result: L3MBTL1 inh, POLK inh, Pol beta inh, POLH inh, POLI inh)
CC1=NN(c2nc(-c3ccc(Cl)cc3)cs2)C(=O)C1	WRN helicase inh inconclusive, POLK inh 50.1µM, Pol beta inh 35.5µM, POLH inh 44.7µM, POLI inh inconclusive
COc1cc(NC(=O)COc2ccccc2Cl)ccc1NC(=O)c1cccs1	POLI inh 50µM (no result: L3MBTL1 inh)
Nc1ccc(C(=O)OCCc2ccccc2)cc1	none (no result: Pol beta inh)
Cc1nc2c(C(=O)N3CCN(c4ccccn4)CC3)cnn2c(C)c1Cc1cccc(Cl)c1	POLI inh 89µM
NNC(=O)c1ccc2[nH]c3c(c2c1)CCCC3	none (no result: L3MBTL1 inh)
CCOC(=O)CNC(=O)Nc1nnc(-c2ccc(OCC)cc2)o1	Pol beta inh 79.4µM
Nn1c(SCC(=O)NC(=O)NCc2ccco2)nnc1-c1ccc(OC(F)F)cc1	POLK inh inconclusive, Pol beta inh inconclusive, POLH inh 8.9µM, POLI inh inconclusive (no result: L3MBTL1 inh)
N#CC1=C(N)Oc2n[nH]c(-c3ccccc3)c2C1c1cccnc1 (stereo not drawn)	POLI inh inconclusive (no result: L3MBTL1 inh)
CC(=O)n1cc(CO)c2ccccc21	none (no result: L3MBTL1 inh)
CSc1ccc(/C=N/NC(=O)c2cc(O)cc(O)c2)cc1	none
COc1ccccc1OCCCSc1nc(-c2ccc(C(C)(C)C)cc2)nc2cc(=O)[nH]n12	POLK inh inconclusive, Pol beta inh inconclusive, POLH inh 79.4µM, POLI inh inconclusive (no result: WRN helicase inh, L3MBTL1 inh)
O=C(CSc1nc(-c2ccc(F)cc2)cs1)NC(=O)NCc1ccco1	Pol beta inh inconclusive, POLH inh inconclusive, POLI inh 50µM
CCCCN1C(=O)/C(=C/C=C2\Oc3ccccc3N2CC)SC1=S	WRN helicase inh 50µM, POLH inh inconclusive, POLI inh inconclusive
Cc1c(Cc2ccccc2)c(=O)oc2c(C)c(OCC(=O)N[C@@H](Cc3ccccc3)C(=O)O)ccc12	Pol beta inh 50µM, POLH inh 50µM
CCCN(CCC)CC(O)CN(c1cc([N+](=O)[O-])ccc1OC)S(=O)(=O)c1ccccc1 (stereo not drawn)	none
Cc1cc(C(=O)COc2ccc3ccc(=O)oc3c2)c(C)n1Cc1cccs1	L3MBTL1 inh inconclusive, Pol beta inh 50µM
Cc1cc(/C=c2/sc3nc4ccccc4n3c2=O)c(C)n1-c1ccccn1	none
Cc1ccc(Cn2c(=N)c(C(=O)NCc3ccco3)cc3c(=O)n4ccccc4nc32)cc1	POLK inh inconclusive, Pol beta inh 7.9µM, POLH inh 8.9µM, POLI inh 4µM
C#Cc1ccc([C@@H]2C=C(C(=O)NCc3ccccc3)O[C@H](OCc3ccc(CO)cc3)C2)cc1	none
Oc1ccc2c(c1)OC(c1ccc(O)c(O)c1)C(O)C2 (stereo not drawn)	POLK inh 10µM (no result: WRN helicase inh, L3MBTL1 inh, Pol beta inh, POLH inh, POLI inh)
Cc1ccc(NC(=O)CN(C)C(=O)Cn2cc(C(F)(F)F)ccc2=O)cc1	none
Cc1cc(C(=O)CSc2nc3ccc(Cl)cc3[nH]2)c(C)n1Cc1ccco1	POLK inh inconclusive, POLI inh 22µM (no result: L3MBTL1 inh, Pol beta inh)
COc1ccc(CCNC(=O)c2cc3c(=O)n4ccccc4nc3n(C3CCCCC3)c2=N)cc1OC	Pol beta inh 25µM (no result: L3MBTL1 inh)
COc1ccc(NC(=O)C2COc3ccccc3O2)cc1S(=O)(=O)N1CCOCC1 (stereo not drawn)	none (no result: Pol beta inh)
C[C@H](CO)N1C[C@H](C)[C@@H](CN(C)Cc2ccc(-c3ccccc3)cc2)Oc2c(NC(=O)c3ccncc3)cccc2C1=O	none (no result: Pol beta inh)
O=C1S/C(=C\c2ccc(O)c([N+](=O)[O-])c2)C(=O)N1c1ccccc1Cl	POLH inh inconclusive, POLI inh inconclusive
